Experiments:
Assay in all cases: DAPPL (digital affinity profiling via proximity ligation, sequencing); 10 mM Tris-HCl pH 7.5, 50 mM NaCl, 1 mM DTT, 4% glycerol, room temperature, 30 min; GST-TFs on glutathione beads, 16-mer random dsDNA library, 0.1% formaldehyde crosslink after washing; high values mean tight binding
FEV = target: T1, FEV (Homo sapiens, UniProt Q99581 1-238); conditions: protein: recombinant; tags: N-terminal GST; dsDNA, one strand shown
T1 sequence: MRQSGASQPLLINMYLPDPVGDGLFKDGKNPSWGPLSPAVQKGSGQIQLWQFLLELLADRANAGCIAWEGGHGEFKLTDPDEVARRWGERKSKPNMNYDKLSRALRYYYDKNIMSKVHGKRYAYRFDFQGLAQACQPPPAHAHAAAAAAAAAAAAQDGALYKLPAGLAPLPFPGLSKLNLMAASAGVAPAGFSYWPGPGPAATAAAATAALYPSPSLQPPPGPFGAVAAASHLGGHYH
Method in brief: (§1)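 Yeast served to express human transcription factors as GST fusions, which were then captured on glutathione beads and labelled with DNA barcodes. Pooled with a tag-only sample, they were incubated with 200 nmole of a 16-mer random double-stranded DNA library for 30 min at room temperature in Tris/NaCl/DTT/glycerol buffer, washed, crosslinked with 0.1% formaldehyde, ligated by proximity, amplified by PCR and sequenced. Dividing each hexamer's read frequency for a factor by its frequency for the tag-only sample gives the binding signal.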

ETV5 = ETV5 (Homo sapiens, UniProt P41161 1-510); conditions: protein: recombinant; tags: N-terminal GST; dsDNA, one strand shown
Sequence of ETV5 (P41161 whole entry): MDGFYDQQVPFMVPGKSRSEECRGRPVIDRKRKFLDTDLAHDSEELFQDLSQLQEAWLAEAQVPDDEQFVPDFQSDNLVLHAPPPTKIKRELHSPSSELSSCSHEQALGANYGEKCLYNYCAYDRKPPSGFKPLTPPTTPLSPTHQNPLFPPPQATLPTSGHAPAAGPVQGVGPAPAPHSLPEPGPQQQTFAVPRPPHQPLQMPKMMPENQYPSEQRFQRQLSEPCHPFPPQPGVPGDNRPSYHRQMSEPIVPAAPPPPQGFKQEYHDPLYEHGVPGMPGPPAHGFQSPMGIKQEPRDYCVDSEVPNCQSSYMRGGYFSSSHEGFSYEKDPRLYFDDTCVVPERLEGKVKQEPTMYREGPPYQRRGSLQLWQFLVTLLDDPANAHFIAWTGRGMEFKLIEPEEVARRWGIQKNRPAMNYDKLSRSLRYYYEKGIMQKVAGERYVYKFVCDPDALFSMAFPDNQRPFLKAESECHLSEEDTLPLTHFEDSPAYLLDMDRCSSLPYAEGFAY
Method in brief: as §1

HSF1 = HSF1 (Homo sapiens, UniProt Q00613 1-529); conditions: protein: recombinant; tags: N-terminal GST; chain copies: 3; dsDNA, one strand shown
Sequence of HSF1 (Q00613 whole entry): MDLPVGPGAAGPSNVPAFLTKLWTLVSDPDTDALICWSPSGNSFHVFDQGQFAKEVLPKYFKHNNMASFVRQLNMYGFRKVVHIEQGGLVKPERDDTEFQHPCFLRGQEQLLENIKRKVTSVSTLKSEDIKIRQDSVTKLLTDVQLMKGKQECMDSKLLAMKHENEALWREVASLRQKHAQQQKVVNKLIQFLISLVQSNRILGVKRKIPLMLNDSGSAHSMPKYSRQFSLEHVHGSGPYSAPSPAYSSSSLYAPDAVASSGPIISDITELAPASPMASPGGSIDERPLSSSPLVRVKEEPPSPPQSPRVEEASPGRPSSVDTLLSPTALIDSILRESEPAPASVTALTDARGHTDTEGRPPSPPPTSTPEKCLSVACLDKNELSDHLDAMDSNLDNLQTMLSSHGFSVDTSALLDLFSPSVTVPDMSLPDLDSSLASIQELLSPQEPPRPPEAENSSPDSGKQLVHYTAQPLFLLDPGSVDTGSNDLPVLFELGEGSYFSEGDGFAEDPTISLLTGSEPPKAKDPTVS
Method in brief: as §1

SPIC = target: T2, SPIC (Homo sapiens, UniProt Q8N5J4 1-248); conditions: protein: recombinant; tags: N-terminal GST; dsDNA, one strand shown
T2 sequence: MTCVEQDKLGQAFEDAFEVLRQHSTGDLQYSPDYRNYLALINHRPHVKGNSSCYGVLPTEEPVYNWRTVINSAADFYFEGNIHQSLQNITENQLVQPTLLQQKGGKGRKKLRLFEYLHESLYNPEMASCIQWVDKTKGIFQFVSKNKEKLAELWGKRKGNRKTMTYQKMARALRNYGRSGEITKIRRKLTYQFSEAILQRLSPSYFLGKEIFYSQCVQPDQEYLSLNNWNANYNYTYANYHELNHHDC
Method in brief: as §1

ELF4 = ELF4 (Homo sapiens, UniProt Q99607 1-663); conditions: protein: recombinant; tags: N-terminal GST; dsDNA, one strand shown
Sequence of ELF4 (Q99607 whole entry): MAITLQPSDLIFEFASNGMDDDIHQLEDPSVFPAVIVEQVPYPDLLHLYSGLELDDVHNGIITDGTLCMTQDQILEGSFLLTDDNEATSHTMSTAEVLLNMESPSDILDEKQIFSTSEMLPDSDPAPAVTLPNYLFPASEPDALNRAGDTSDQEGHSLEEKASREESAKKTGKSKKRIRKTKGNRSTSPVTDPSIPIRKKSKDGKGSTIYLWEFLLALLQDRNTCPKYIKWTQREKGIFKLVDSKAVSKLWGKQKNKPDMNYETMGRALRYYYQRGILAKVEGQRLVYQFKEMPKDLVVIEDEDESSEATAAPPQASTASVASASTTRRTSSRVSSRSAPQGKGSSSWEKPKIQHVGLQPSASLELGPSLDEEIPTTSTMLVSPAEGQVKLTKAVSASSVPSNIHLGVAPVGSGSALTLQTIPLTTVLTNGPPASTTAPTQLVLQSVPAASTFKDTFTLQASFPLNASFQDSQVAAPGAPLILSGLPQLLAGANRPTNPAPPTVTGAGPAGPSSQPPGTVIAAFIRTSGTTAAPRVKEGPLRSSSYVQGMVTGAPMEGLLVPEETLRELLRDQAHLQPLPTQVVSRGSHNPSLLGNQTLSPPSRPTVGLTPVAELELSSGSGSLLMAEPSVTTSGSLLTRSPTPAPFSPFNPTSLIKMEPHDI
Method in brief: as §1

ELK4 = target: T3, ELK4 (Homo sapiens, UniProt P28324-2 1-405); conditions: protein: recombinant; tags: N-terminal GST; dsDNA, one strand shown
T3 sequence: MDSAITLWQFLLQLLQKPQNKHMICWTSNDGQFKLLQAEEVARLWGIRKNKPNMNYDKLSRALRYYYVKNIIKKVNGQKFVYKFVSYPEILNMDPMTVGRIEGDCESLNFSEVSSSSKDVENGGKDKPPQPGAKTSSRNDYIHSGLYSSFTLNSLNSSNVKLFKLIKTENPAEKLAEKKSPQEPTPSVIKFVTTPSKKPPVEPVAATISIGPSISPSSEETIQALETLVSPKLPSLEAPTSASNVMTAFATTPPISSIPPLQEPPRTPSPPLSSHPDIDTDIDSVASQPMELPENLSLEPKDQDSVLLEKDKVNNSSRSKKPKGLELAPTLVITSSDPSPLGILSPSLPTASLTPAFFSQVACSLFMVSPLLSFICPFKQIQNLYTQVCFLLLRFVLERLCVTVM
Method in brief: as §1

ETV2 = target: T4, ETV2 (Homo sapiens, UniProt O00321 1-342); conditions: protein: recombinant; tags: N-terminal GST; dsDNA, one strand shown
T4 sequence: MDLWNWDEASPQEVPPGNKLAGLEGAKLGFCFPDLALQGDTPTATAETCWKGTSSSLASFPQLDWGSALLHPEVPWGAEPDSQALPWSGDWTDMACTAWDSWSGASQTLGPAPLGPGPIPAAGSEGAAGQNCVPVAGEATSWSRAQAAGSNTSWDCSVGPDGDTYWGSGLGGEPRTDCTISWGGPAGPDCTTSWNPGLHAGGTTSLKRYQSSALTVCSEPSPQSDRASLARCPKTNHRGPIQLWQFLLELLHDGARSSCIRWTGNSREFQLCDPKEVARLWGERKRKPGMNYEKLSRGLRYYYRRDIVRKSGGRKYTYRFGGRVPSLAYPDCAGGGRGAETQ
Method in brief: as §1

ELF3 = target: T5, ELF3 (Homo sapiens, UniProt P78545 1-371); conditions: protein: recombinant; tags: N-terminal GST; dsDNA, one strand shown
T5 sequence: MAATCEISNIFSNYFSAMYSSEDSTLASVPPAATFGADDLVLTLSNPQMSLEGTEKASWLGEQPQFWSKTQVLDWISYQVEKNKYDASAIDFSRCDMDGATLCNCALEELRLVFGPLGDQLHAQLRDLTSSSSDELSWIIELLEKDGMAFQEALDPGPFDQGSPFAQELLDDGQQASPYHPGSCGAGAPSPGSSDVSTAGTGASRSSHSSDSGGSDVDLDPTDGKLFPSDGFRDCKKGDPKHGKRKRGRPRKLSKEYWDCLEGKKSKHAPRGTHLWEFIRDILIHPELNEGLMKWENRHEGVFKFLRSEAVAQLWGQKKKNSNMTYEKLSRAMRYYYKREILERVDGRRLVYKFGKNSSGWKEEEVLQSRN
Method in brief: as §1

CRX = CRX (Homo sapiens, UniProt O43186 1-299); conditions: protein: recombinant; tags: N-terminal GST; dsDNA, one strand shown
Sequence of CRX (O43186 whole entry): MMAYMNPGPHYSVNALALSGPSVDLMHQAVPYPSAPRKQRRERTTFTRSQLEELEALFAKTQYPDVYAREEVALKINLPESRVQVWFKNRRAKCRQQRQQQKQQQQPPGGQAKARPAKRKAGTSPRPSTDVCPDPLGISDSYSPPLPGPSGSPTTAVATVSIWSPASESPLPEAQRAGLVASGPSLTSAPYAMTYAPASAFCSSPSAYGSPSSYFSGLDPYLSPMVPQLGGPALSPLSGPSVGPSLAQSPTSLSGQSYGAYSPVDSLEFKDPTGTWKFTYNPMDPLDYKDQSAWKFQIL
Method in brief: as §1

ETV1 = ETV1 (Homo sapiens, UniProt P50549 1-477); conditions: protein: recombinant; tags: N-terminal GST; dsDNA, one strand shown
Sequence of ETV1 (P50549 whole entry): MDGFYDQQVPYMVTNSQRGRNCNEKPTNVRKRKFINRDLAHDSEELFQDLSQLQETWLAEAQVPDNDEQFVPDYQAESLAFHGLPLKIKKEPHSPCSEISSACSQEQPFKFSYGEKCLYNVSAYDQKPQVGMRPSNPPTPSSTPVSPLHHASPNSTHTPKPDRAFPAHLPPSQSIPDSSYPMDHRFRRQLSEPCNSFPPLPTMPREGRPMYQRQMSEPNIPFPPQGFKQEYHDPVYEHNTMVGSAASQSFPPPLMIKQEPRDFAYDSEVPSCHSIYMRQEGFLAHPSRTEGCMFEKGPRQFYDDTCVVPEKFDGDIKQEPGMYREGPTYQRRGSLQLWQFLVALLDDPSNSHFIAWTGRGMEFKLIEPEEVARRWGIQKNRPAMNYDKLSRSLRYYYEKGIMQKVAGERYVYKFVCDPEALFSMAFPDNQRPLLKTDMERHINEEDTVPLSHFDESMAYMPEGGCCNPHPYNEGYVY
Method in brief: as §1

ERF = target: T6, ERF (Homo sapiens, UniProt P50548 1-548); conditions: protein: recombinant; tags: N-terminal GST; dsDNA, one strand shown
T6 sequence: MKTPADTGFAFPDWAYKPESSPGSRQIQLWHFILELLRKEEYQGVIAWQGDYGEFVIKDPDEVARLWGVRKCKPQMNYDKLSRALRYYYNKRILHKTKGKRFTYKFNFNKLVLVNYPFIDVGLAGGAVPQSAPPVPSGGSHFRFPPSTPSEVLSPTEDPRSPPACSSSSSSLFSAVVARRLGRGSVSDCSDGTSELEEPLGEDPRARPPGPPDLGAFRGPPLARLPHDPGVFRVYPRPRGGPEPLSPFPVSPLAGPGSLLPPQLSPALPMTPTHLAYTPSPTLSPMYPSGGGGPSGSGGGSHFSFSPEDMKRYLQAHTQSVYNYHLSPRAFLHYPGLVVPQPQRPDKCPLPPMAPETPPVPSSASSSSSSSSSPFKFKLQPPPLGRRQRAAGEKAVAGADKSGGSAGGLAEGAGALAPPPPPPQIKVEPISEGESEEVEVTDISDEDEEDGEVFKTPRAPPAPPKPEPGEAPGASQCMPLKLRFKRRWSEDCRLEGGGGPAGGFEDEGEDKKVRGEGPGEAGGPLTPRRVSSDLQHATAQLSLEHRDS
Method in brief: as §1

ETV3L = target: T7, ETV3L (Homo sapiens, UniProt Q6ZN32 1-361); conditions: protein: recombinant; tags: N-terminal GST; dsDNA, one strand shown
T7 sequence: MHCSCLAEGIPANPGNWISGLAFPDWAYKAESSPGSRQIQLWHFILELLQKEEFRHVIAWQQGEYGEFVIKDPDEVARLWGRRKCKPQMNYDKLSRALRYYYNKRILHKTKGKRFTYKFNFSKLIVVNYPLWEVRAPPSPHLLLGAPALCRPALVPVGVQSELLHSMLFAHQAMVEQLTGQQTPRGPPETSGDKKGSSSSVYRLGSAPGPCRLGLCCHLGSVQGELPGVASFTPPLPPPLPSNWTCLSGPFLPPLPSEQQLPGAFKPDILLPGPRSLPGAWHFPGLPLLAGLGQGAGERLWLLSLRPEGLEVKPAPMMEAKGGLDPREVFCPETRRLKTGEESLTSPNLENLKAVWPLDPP
Method in brief: as §1

ETS2 = target: T8, ETS2 (Homo sapiens, UniProt P15036 1-469); conditions: protein: recombinant; tags: N-terminal GST; dsDNA, one strand shown
T8 sequence: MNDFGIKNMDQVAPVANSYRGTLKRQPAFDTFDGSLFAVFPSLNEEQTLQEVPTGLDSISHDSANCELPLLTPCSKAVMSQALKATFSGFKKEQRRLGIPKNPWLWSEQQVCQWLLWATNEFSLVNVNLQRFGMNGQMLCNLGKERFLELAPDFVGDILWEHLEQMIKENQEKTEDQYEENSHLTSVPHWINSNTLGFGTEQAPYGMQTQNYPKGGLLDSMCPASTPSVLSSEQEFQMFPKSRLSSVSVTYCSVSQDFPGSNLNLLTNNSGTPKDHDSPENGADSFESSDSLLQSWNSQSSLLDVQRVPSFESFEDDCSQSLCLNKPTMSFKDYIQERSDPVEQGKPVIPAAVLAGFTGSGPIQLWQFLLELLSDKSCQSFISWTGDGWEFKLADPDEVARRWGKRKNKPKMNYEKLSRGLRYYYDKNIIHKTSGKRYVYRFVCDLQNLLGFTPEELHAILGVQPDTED
Method in brief: as §1

SPDEF = target: T9, SPDEF (Homo sapiens, UniProt O95238 1-335); conditions: protein: recombinant; tags: N-terminal GST; dsDNA, one strand shown
T9 sequence: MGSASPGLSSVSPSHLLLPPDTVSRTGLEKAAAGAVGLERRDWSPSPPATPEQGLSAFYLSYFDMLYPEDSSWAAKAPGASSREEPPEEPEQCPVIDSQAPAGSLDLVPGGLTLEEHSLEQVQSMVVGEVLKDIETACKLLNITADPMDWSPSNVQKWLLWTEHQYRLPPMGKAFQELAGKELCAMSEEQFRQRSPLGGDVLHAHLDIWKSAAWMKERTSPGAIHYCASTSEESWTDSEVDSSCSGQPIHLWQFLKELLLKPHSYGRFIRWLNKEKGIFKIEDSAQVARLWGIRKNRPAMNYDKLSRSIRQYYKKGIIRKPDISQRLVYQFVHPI
Method in brief: as §1

ETV7 = target: T10, ETV7 (Homo sapiens, UniProt Q9Y603 1-341); conditions: protein: recombinant; tags: N-terminal GST; dsDNA, one strand shown
T10 sequence: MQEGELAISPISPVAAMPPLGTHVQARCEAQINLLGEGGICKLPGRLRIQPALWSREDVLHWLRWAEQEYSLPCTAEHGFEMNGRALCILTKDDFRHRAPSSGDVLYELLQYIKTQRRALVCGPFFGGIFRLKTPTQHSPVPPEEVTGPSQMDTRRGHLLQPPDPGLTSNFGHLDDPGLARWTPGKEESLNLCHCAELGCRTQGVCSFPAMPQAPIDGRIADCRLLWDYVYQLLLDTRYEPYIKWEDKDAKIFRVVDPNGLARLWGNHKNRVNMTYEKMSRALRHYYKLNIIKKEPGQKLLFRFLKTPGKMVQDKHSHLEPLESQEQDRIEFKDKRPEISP
Method in brief: as §1

ELF5 = target: T11, ELF5 (Homo sapiens, UniProt Q9UKW6-2 1-255); conditions: protein: recombinant; tags: N-terminal GST; dsDNA, one strand shown
T11 sequence: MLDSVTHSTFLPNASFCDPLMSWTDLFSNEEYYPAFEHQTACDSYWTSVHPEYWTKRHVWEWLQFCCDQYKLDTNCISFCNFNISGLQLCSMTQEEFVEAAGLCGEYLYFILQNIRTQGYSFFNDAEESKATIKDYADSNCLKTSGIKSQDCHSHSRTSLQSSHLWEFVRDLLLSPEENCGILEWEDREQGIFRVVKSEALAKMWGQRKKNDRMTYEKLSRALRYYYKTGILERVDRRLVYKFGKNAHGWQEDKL
Method in brief: as §1

ETV3 = target: T12, ETV3 (Homo sapiens, UniProt P41162-2 1-143); conditions: protein: recombinant; tags: N-terminal GST; dsDNA, one strand shown
T12 sequence: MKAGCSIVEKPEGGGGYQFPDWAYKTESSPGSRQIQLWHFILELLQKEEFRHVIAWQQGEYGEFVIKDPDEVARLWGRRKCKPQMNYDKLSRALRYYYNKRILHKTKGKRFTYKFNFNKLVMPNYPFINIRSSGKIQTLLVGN
Method in brief: as §1

ETV6 = ETV6 (Homo sapiens, UniProt P41212 1-452); conditions: protein: recombinant; tags: N-terminal GST; dsDNA, one strand shown
Sequence of ETV6 (P41212 whole entry): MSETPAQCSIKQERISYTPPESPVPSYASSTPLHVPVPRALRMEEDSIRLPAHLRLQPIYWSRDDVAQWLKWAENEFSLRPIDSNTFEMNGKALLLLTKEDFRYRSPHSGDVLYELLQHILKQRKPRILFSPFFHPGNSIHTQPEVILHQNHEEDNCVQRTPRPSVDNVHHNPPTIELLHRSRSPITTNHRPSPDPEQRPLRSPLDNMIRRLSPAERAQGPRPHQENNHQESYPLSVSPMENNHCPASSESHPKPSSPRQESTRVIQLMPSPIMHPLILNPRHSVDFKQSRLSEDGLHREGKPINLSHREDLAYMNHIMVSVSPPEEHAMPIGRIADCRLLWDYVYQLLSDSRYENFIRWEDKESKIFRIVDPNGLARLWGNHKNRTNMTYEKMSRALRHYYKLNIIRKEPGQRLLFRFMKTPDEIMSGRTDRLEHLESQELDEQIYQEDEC
Method in brief: as §1

Sequence	binding signal (FEV)	binding signal (ETV5)	binding signal (HSF1)	binding signal (SPIC)	binding signal (ELF4)	binding signal (ELK4)	binding signal (ETV2)	binding signal (ELF3)	binding signal (CRX)	binding signal (ETV1)	binding signal (ERF)	binding signal (ETV3L)	binding signal (ETS2)	binding signal (SPDEF)	binding signal (ETV7)	binding signal (ELF5)	binding signal (ETV3)	binding signal (ETV6)
ACGTTT	1.22 fold enrichment (6-mer frequency, TF over GST control)	1.15 fold enrichment (6-mer frequency, TF over GST control)	1.05 fold enrichment (6-mer frequency, TF over GST control)	1.29 fold enrichment (6-mer frequency, TF over GST control)	1.14 fold enrichment (6-mer frequency, TF over GST control)	1.22 fold enrichment (6-mer frequency, TF over GST control)	1.18 fold enrichment (6-mer frequency, TF over GST control)	1.08 fold enrichment (6-mer frequency, TF over GST control)	1 fold enrichment (6-mer frequency, TF over GST control)	1.22 fold enrichment (6-mer frequency, TF over GST control)	1.18 fold enrichment (6-mer frequency, TF over GST control)	1.13 fold enrichment (6-mer frequency, TF over GST control)	1.2 fold enrichment (6-mer frequency, TF over GST control)	1.21 fold enrichment (6-mer frequency, TF over GST control)	1.33 fold enrichment (6-mer frequency, TF over GST control)	1.23 fold enrichment (6-mer frequency, TF over GST control)	1.1 fold enrichment (6-mer frequency, TF over GST control)	1.33 fold enrichment (6-mer frequency, TF over GST control)
ATGACG	1.32 fold enrichment (6-mer frequency, TF over GST control)	1.4 fold enrichment (6-mer frequency, TF over GST control)	1.13 fold enrichment (6-mer frequency, TF over GST control)	1.18 fold enrichment (6-mer frequency, TF over GST control)	1.39 fold enrichment (6-mer frequency, TF over GST control)	1.47 fold enrichment (6-mer frequency, TF over GST control)	1.25 fold enrichment (6-mer frequency, TF over GST control)	1.3 fold enrichment (6-mer frequency, TF over GST control)	1.11 fold enrichment (6-mer frequency, TF over GST control)	1.3 fold enrichment (6-mer frequency, TF over GST control)	1.39 fold enrichment (6-mer frequency, TF over GST control)	1.34 fold enrichment (6-mer frequency, TF over GST control)	1.26 fold enrichment (6-mer frequency, TF over GST control)	1.45 fold enrichment (6-mer frequency, TF over GST control)	1.16 fold enrichment (6-mer frequency, TF over GST control)	1.44 fold enrichment (6-mer frequency, TF over GST control)	1.2 fold enrichment (6-mer frequency, TF over GST control)	1.28 fold enrichment (6-mer frequency, TF over GST control)
